# From PubChem BioAssay AID2687 (National Center for Advancing Translational Sciences (NCATS), 2010)
# Activity calls are given as the source filed them.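 How the source made its calls: active means potency half-maximal inhibitory concentration below 100 µM; inconclusive means dose-dependent response but potency above 100 µM; inactive means the rest.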
# Molecular target: Lysine-specific demethylase 4E (Homo sapiens) (UniProt B2RXH2)
# Assay: AlphaScreen Assay for Inhibitors of Human Jumonji Domain Containing 2E (JMJD2E)
# Conditions: recombinant JMJD2E, H3K9me3 peptide demethylation
# Text: The fine interplay among methylation states of several lysine residues on the tails of histone proteins is a major determinant of the transcriptional state of the associated DNA coding regions and is commonly referred to as the histone code. Histone lysine demethylases catalyze the removal of methyl groups from methylated lysine sidechains on histones H3 and H4, thus antagonizing the reactions catalyzed by histone lysine methyltransferases. […] In search for novel inhibitors of JMJD2E demethylase, a member of the largest set of histone demethylases belonging to the Fe(II) and 2-oxoglutarate oxygenase (2OG) superfamily, we performed a quantitative high-throughput screen (Inglese 2006). See AID 2147 for details on the primary screen. The assay here is a secondary AlphaScreen screen used to validate follow-up compounds. References: Inglese, J., Auld, D., Jadhav, A., Johnson, R., Simeonov, A., Yasgar, A., Zheng, W. and Austin, C. […]
# Assay Buffer: 50 mM HEPES pH7.5, 0.01% Tween-20, 0.1% BSA (Cohn Fraction V; Sigma A7030) Peptide: biotin-[…](me3/2)STGGKA Antibody: Abcam Ab1220, Anti-H3K9Me2 Final concentration of components in enzyme reaction: JMJD2E 5 nM, Peptide 30 nM, […] L-Ascorbic Acid, […], DMSO 0.1% Alphascreen beads made up in the dark in assay buffer and pre-incubated for 1 hour in the dark. […] Read plate on BMG Labtech Pherastar FS
# Lysine-specific demethylase 4E (Homo sapiens), sequence (B2RXH2 1-337 limits assumed): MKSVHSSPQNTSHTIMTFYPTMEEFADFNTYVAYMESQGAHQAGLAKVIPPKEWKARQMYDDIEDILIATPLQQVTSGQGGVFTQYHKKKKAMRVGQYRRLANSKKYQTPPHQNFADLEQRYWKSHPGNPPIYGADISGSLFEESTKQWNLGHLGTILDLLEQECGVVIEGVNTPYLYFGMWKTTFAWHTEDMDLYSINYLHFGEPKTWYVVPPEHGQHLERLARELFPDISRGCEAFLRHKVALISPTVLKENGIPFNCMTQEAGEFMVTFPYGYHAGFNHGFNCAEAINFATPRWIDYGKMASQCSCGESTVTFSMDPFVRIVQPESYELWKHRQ
row,Compound,Potency
1,Oc1ccc(CNc2cccc(F)c2)c2cccnc12,1.49 µM (active)
2,O=S(=O)(Nc1ccc(O)c2ncccc12)c1ccccc1F,0.435 µM (active)
